Screening results: PubChem, Broad Institute
Not all results are given here.
aSyn UTR act = Activators via SNCA 5'UTR binding, MLPCN; alpha-synuclein 5'UTR reporter, activators screen; activity score, % (tested at 7.5 µM), hits read low; hit rate 7.1% among 300,000; AID 1814; in the data active = activity score below about -60%
Active calls of the source: *.

How did CCOC(=O)c1sc(NC(=S)NC(=O)CC(C)C)cc1C do in these assays?
aSyn UTR act: -102*

What do the screens show for `CN(C)C(=O)c1cc(C(=O)c2ccc(F)cc2F)c[nH]1`?
aSyn UTR act: -72*

Results for O=C(Nc1ccc(N2CCOCC2)nc1)c1ccc(Cl)cc1 ?
aSyn UTR act: -73*

How did O=C(Nc1ccc(NC(=O)C2CCCCC2)nc1)c1ccccn1 do in these assays?
aSyn UTR act: -108*

Results for O=C(Nc1ccc2c(c1)CCC2)c1cc2ccccc2o1 ?
aSyn UTR act: -188*

What do the screens show for `C/C(=N\NC(=O)c1c(Cl)c(C)nn1C)c1cccc(NC(=O)COc2ccc(Cl)cc2)c1`?
aSyn UTR act: -100*

How did Cc1cccc(OCc2nc3ccccc3c(=O)n2N)c1 do in these assays?
aSyn UTR act: -71*

Results for O=c1c2c3c(sc2nc2n1CCCC2)CCCCC3 ?
aSyn UTR act: -105*

Results for CCOc1ccc(C(Nc2cccnc2)c2cc(Cl)c3cccnc3c2O)cc1 (stereo not given) ?
aSyn UTR act: 67

Results for O=C(c1ccccc1)c1ccc2nc(-c3ccc(NC(=O)c4ccccc4F)cc3)[nH]c2c1 ?
aSyn UTR act: -101*

Results for COc1ccc(C(=O)c2ccc(N(C)C)cc2)c2ccccc12 ?
aSyn UTR act: 74

Results for CCCC(C)NC(=O)c1cccc(Oc2ccccc2)c1 (stereo not given) ?
aSyn UTR act: -64*

How did CN(C)c1nc(-c2ccc([N+](=O)[O-])cc2)cs1 do in these assays?
aSyn UTR act: -123*

What do the screens show for `O=C(NC1=NCCS1)c1ccc(Cl)c(Cl)c1`?
aSyn UTR act: -101*

How did CCN1C(=S)SC(=O)C1=C1C=C(C)OC(C)=C1 do in these assays?
aSyn UTR act: -97*

What do the screens show for `CCOc1ccc(/C=N/N(C)c2ccccc2)cc1OC`?
aSyn UTR act: -250*

Results for Oc1ccc(-c2csc(-c3cccnc3)n2)c(O)c1 ?
aSyn UTR act: -101*

What do the screens show for `CCCCCCn1cnc2c(oc3nc4c(cc32)CCCC4)c1=O`?
aSyn UTR act: -108*

What do the screens show for `COCCN(CCOC)S(=O)(=O)c1ccc(C(=O)Nc2sc3c(c2C(N)=O)CCCCC3)cc1`?
aSyn UTR act: -107*

What do the screens show for `CN(C)c1ccc(NC(=O)c2ccc3nsnc3c2)cc1`?
aSyn UTR act: -166*

Results for Cc1cc(C(=O)COC(=O)C2=COCCO2)c(C)n1-c1cccc(F)c1 ?
aSyn UTR act: -156*

How did CCCS(=O)(=O)c1nc(S(=O)(=O)c2ccc(C)cc2)c(N2CCN(C)CC2)s1 do in these assays?
aSyn UTR act: -69*

What do the screens show for `COc1cccc(/C=N/Nc2nc(Nc3ccc([N+](=O)[O-])cc3)nc(N3CCCC3)n2)c1O`?
aSyn UTR act: 65

How did CCOc1ccc(NC(=O)c2ccccc2O)cc1 do in these assays?
aSyn UTR act: -66*

How did COc1ccc(/C(N)=N/OC(=O)CC2CCCCC2)cc1 do in these assays?
aSyn UTR act: -111*

Results for CCC(=O)n1nc(-c2ccco2)nc1SCc1ccccc1 ?
aSyn UTR act: -74*

What do the screens show for `CC(C)(C)CC(=O)Nc1ccc(-c2cn3cccnc3n2)cc1`?
aSyn UTR act: -80*

What do the screens show for `CC(C)(C)c1ccc(-c2nc(NCc3cccnc3)c3ccccc3n2)cc1`?
aSyn UTR act: -96*

How did O=c1[nH]c(COc2ccc(Br)cc2Cl)nc2ccccc12 do in these assays?
aSyn UTR act: -167*

Results for CC(=O)c1ccc(N(C(=O)Cn2nnc3ccccc32)C(C(=O)NCc2ccccc2)c2ccccn2)cc1 (stereo not given) ?
aSyn UTR act: -106*

Results for CCc1ccc(OCC(=O)N2CCc3ccccc32)cc1 ?
aSyn UTR act: -190*

Results for COc1ccc(C(=O)/C=C2\NCCc3cc(OC)c(OC)cc32)cc1OC ?
aSyn UTR act: 64

Results for COc1ccc(-n2c(C)cc(-c3cn4cccc(C)c4n3)c2C)cc1 ?
aSyn UTR act: -79*

How did O=C(COc1ccccc1)n1nc(-c2ccc(Cl)cc2)nc1NCc1ccco1 do in these assays?
aSyn UTR act: -132*

How did O=C(Nc1cnn(Cc2ccc(F)cc2)c1)c1noc2c1CCCC2 do in these assays?
aSyn UTR act: -105*

Results for Cc1nnc(NC(=O)c2ccc(Br)cc2)s1 ?
aSyn UTR act: -96*

Results for CCCCCOc1ccc(CSc2n[nH]c(C)n2)cc1 ?
aSyn UTR act: -171*

What do the screens show for `Cc1nn(Cc2ccccc2Cl)c2sc(C(=O)NCCCn3ccnc3)cc12`?
aSyn UTR act: -105*

What do the screens show for `Cc1sc2c(c1C)CN(CCN1CCOCC1)CN2C(=O)c1ccccc1`?
aSyn UTR act: -82*

What do the screens show for `CCCCN1C(=O)/C(=C/C=C2/CC(C)(C)CN2C)SC1=S`?
aSyn UTR act: -134*

Results for CCc1ccc(Oc2cc(C)nc(N)n2)cc1 ?
aSyn UTR act: -92*

Results for COc1ccc2cc1Oc1ccc(cc1)C[C@H]1c3c(cc4c(c3Oc3cc5c(cc3OC)CCN(C)[C@@H]5C2)OCO4)CCN1C ?
aSyn UTR act: 109

What do the screens show for `COc1ccc(CN=Cc2[nH]c3ccc(Br)c(Cl)c3c2O)cc1`?
aSyn UTR act: -78*

Results for COC(=O)c1ccc2[nH]c(C(C)(C)O)c(C)c2c1 ?
aSyn UTR act: -94*

What do the screens show for `CC(=O)NC12CC3CC(C1)CC(C(=O)OCC(=O)c1ccc4c(c1)OCCO4)(C3)C2`?
aSyn UTR act: -134*

What do the screens show for `C/C(=N/NC(=O)c1ccc(Br)o1)c1cccs1`?
aSyn UTR act: -73*

Results for O=Cc1c(-c2ccccc2)cc2oc3ccccc3cc1-2 ?
aSyn UTR act: -119*
